Bioassay records: PubChem, Paczesny and Yang Labs, IUPUI and University of Michigan
The sample as a whole holds a higher share of hits than the screen did.
ST2 inh = inhibitors of human ST2 (IL1RL1) binding to IL-33, primary screen, biochemical, AlphaLISA; actives 2.3% (n = 78,000); inhibition, % for hits at 17 µM; AID 1259354, 2018; Interleukin-1 receptor-like 1 (Homo sapiens), Q01638; AlphaLISA ST2-Fc/biotin-IL-33 interaction, 1 h; in the data active = inhibition above about 30%
Target sequence (Q01638 whole entry, looked up): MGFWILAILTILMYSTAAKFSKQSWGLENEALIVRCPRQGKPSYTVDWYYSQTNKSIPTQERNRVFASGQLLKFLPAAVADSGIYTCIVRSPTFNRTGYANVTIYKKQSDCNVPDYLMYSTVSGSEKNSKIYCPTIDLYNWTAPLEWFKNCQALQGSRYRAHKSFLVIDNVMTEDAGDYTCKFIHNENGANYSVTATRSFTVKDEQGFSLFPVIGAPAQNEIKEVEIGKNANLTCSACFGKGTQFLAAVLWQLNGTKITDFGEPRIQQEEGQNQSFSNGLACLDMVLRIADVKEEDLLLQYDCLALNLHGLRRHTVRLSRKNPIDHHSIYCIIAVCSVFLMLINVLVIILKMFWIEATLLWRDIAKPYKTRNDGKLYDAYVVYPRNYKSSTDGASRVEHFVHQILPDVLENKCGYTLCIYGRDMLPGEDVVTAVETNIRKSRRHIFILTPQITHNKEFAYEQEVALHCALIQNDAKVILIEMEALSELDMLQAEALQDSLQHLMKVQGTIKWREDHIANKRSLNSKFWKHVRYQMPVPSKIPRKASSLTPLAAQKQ
Each line names hits and unclear results; the compound was inactive in the other large screens; ! = a repeat was not active.

CCc1ccc(NC(=O)c2ccc(N(Cc3ccccc3)S(C)(=O)=O)cc2)cc1	none
CN(C)c1ccc(/C=C/c2nc3ccc(I)cc3c(=O)n2C)cc1	ST2 inh 42%
Cn1c(=O)cc(SCC(=O)N2CCCCC2)c2ccc(Cl)cc21	none
O=C1NC(=O)/C(=C/c2ccc(-c3cccc(Cl)c3Cl)o2)N1	none
CCn1c(=O)n(-c2ccc(C)c(C)c2)c2nc(-c3ccccc3F)nc(C(N)=O)c21	none
COc1cccc(NC(=O)c2cc3cc4ccc(OC)cc4nc3o2)c1	ST2 inh 38%
O=[N+]([O-])c1ccc(N2CCN(Cc3ccc(Br)s3)CC2)cc1	ST2 inh 36%
CC(=O)c1c(OC(=O)c2ccc(Cl)cc2)ccc2c(C)cc(=O)oc12	none
COc1ccc(/C=C/c2nc3ccccc3c(=O)n2Cc2ccccc2)cc1	none
N#CSc1ccc(NC2(c3ccccc3)C(=O)c3ccccc3C2=O)cc1	ST2 inh 34%
Cc1c(Cl)c([N+](=O)[O-])nn1CCCC(=O)Nc1cccnc1Cl	none
Cc1ccc(CCC(=O)N2CCC(CO)(Cc3ccccc3)CC2)cc1	none
CC1CCCN(C(=O)c2cn(C)c(=O)c3c2c2ccccc2n3C)C1 (centres undefined)	none
COc1cccc(/C=C2\CS/C(=C\c3cccc(OC)c3OC)C2=O)c1OC	ST2 inh 39%
CCCOc1cccc(C(=O)Nc2ccc(C)cc2[N+](=O)[O-])c1	ST2 inh 32%
O=C(Nc1ccc(Cc2ccncc2)cc1)c1ccc([N+](=O)[O-])cc1Cl	none
CC1(C)CC(=O)C2=C(C1)Nc1[nH]c(=O)[nH]c(=O)c1C2c1ccccc1 (centres undefined)	none
O=C(O)CCCNc1ccc(S(=O)(=O)O)cc1	none
CC(Oc1ccc(Cl)cc1Cl)C(=O)Nc1cccc([N+](=O)[O-])c1 (centres undefined)	ST2 inh 30%
C=CCNC(=O)N[C@H]1[C@H](O)[C@@H](N2CCN(c3ccccc3OC)CC2)[C@@H]2OC[C@H]1O2	none
Cc1ncsc1C(=O)N1CCCC(CCc2ccccc2C(F)(F)F)C1 (centres undefined)	none
Cc1cccc(N=Cc2cc3c(cc2[N+](=O)[O-])OCO3)c1C	ST2 inh 39%
COC(=O)[C@@H]1Cc2ncn(Cc3ccc(Cl)cc3)c2CN1Cc1ccc(F)cc1	none
Cc1ccc(CN(C)C(=O)c2cc(CC(C)C)[nH]c(=O)n2)o1	none
COc1ccc(C2SCCN2S(=O)(=O)c2cccc([N+](=O)[O-])c2)cc1OC (centres undefined)	none
O=C(CN1C(=O)c2ccccc2C1=O)Nc1ccc(F)cc1Cl	none
Cc1ccc(Nc2cc(C)nc(Nc3ccc(NC(=O)c4cccc(F)c4)cc3)n2)cc1	none
CN(C)c1ccc(/C=C/c2nc(=O)c3ccccc3o2)cc1	ST2 inh 55%
O=C(CCCOc1ccc(Cl)cc1)NCCc1nc2ccccc2[nH]1	none
Cc1cc2c(cc1S(=O)(=O)N1CCC(C(=O)Nc3nccs3)CC1)OCC(=O)N2	none
CCc1c(C(=O)NC(CC)c2ccccn2)csc1C (centres undefined)	none
CCNc1ncnc2sc3c(c12)CCCC3	none
COc1ccc(/C=C2\CC(c3ccccc3)=CC2=O)cc1	ST2 inh 52%
COc1ccc2nc(NC(=O)/C=C/c3ccc([N+](=O)[O-])cc3)sc2c1	ST2 inh 31.0%
CCOc1cc(OCC)cc(C(=O)Nc2cccc(-c3nc4ncccc4o3)c2)c1	none
O=C(Nc1nc2ccc(Cl)cc2s1)c1ccccc1[N+](=O)[O-]	none
COc1ccc2nc3oc(C(=O)NCCC(C)C)cc3cc2c1	none
COc1ccc(-c2nc(N(C)Cc3ccccc3)c3ccccc3n2)cc1OC	none
Cc1ccc(N2NC(=O)/C(=C/c3ccc(Cl)c([N+](=O)[O-])c3)C2=O)cc1C	none
CCc1ccccc1NC(=O)c1ccccc1F	none
CCOC(=O)Cn1c(=O)n(-c2ccc(C)c(C)c2)c2nc(-c3c(C)cc(C)cc3C)nc(C(N)=O)c21	none
O=C(NCc1ccccc1)C1CC12CCN(C(=O)/C=C/c1cccs1)CC2 (centres undefined)	none
COc1cccc(C2C(C(=O)OC3CCCCC3)=C(C)Nc3nnnn32)c1OC (centres undefined)	none
COc1ccc(-c2nc3n(n2)C(=O)CC(c2ccc(C)cc2)S3)cc1 (centres undefined)	none
O=C(COc1ccccc1)Nc1nc(-c2ccccc2)cs1	none
CC1=C[C@@H](CNS(=O)(=O)c2cccc(C#N)c2)[C@H](C(C)C)C[C@H]1CC(=O)Nc1ccccn1	none
COc1cccc(-c2nc3cc(N=Cc4cccc(OC)c4O)ccc3o2)c1	none
O=C(Nc1nc(-c2cc3ccccc3oc2=O)cs1)c1cc(=O)c2ccccc2o1	none
Cc1sc(N=Cc2ccc(Br)cc2)c(C#N)c1C	ST2 inh 55%
COc1cccc(/C=C2\SC(N3CCN(C)CC3)=NC2=O)c1OC	none
O=C(CSc1ncccn1)Nc1nc(-c2ccccc2)cs1	none
COc1ccc(/C=C/C(=O)OC[C@H]2O[C@@H](OC(CCc3ccc(O)cc3)CC(=O)CCc3ccc(O)cc3)[C@H](O)[C@@H](O)[C@@H]2O)cc1OC (some centres undefined)	none
Cc1ccn2c(NC(=O)c3cc4ccccc4oc3=O)c(-c3ccccc3)nc2c1	none
CCOCCCNC(=O)c1cc2cc3cc(OC)ccc3nc2o1	none
O=C1NC(=O)/C(=C/c2ccc(-c3cc([N+](=O)[O-])ccc3Cl)o2)S1	none
O=C(NC(Cc1ccccc1)C(=O)O)c1ccccc1[N+](=O)[O-] (centres undefined)	none
O=S(=O)(c1ccccc1)c1nc(-c2ccc(F)cc2)oc1N1CCCCC1	none
COc1ccc(C2CC(c3ccc(C)cc3)=NN2S(=O)(=O)c2ccccc2)cc1 (centres undefined)	none
COc1ccc(F)cc1S(=O)(=O)NCc1ccc2c(c1)OCO2	none
O=C(Nc1ccc(I)cc1)c1cccc([N+](=O)[O-])c1	none
Cc1nc2ccccc2c2c1C(=O)N(c1ccc3c(c1)OCO3)C2=O	ST2 inh 51%
Cc1cccc(N=C2c3ccccc3-c3ncccc32)c1	ST2 inh 41%
COc1ccc(S(=O)(=O)N2CCN(S(=O)(=O)c3ccc(C)cc3)CC2)cc1	none
CCCCOC(=O)C1=C(C)Nc2ncnn2C1c1ccccc1OCC (centres undefined)	none
COc1ccc(/C=C2\SC(N3CCCC3)=NC2=O)cc1	none
N#CC1=C(N)Oc2cc(N)ccc2C1c1cccc(I)c1 (centres undefined)	none
Cc1ccc(N=Cc2c(Nc3cccc(Cl)c3)nc3c(C)cccn3c2=O)cc1	none
COc1cccc(NC(=O)/C(C#N)=C\c2cn(Cc3cccc(C)c3)c3ccccc23)c1	ST2 inh 33%
O=C(CN1C(=O)/C(=C/c2ccccc2F)Sc2ccccc21)NCCN1CCOCC1	none
Cc1ccc(C(C)(C)C)c(OCCNCCN)c1	none
NC(=O)C(=O)NC1CCCN(Cc2ccc(F)cc2)C1 (centres undefined)	none
O=C1NN(c2cccc(Cl)c2)C(=O)/C1=C\c1cccn1-c1ccc([N+](=O)[O-])cc1	ST2 inh 59%
O=C(CNS(=O)(=O)c1cccs1)NCc1cccnc1	ST2 inh 79%
CCN(C)C(=O)c1ccc(-c2cc(N)nc3[nH]ccc23)nc1	none
O=C(Nc1ccc(S(=O)(=O)N2CCCC2)cc1)C(F)(F)F	none
Cn1c(=O)n(Cc2ccccc2F)c(=O)c2c1nc1n2CCN1c1ccccc1	none
CCc1ccc(NS(=O)(=O)c2ccc(OC)cc2)cc1	none
CC(=O)C1=NN(c2ccccc2C)C2C(=O)N(c3ccc(Cl)cc3)C(=O)C12 (centres undefined)	none
Cc1ccc(NC(=O)c2noc3c2CCC3)cc1	none
COc1ccccc1/C=C1\SC(N2CC(C)OC(C)C2)=NC1=O (centres undefined)	none
COc1ccccc1OC1CN(C(=O)C=C(C)C)C1	none
Cc1ccc2c(c1)C(=O)C(=O)N2	none
Cc1nc2c(c(=O)n1C)CCN(C(=O)C1CCOC(C)(C)C1)CC2 (centres undefined)	ST2 inh 31%
